Screening data (PubChem BioAssay)
Most compounds without a hit are left out; they make up all but 1.5% or so of the library.
IDH1 R132H inh: qHTS for Inhibitors of mutant isocitrate dehydrogenase 1 (IDH1): qHTS | AID 602179, 2012 | Potency, µM (titrated, usually from 76.6 µM), actives largely listed as inhibitors | 0.093% of 390,000 active | IDH1-R132H enzyme, NADPH consumption, diaphorase/resazurin fluorescence | Isocitrate dehydrogenase [NADP] cytoplasmic (Homo sapiens), O75874; also: nearly all actives have a fitted effect of over 65% in size
Target sequence (O75874 whole entry R132H, stated change not applied): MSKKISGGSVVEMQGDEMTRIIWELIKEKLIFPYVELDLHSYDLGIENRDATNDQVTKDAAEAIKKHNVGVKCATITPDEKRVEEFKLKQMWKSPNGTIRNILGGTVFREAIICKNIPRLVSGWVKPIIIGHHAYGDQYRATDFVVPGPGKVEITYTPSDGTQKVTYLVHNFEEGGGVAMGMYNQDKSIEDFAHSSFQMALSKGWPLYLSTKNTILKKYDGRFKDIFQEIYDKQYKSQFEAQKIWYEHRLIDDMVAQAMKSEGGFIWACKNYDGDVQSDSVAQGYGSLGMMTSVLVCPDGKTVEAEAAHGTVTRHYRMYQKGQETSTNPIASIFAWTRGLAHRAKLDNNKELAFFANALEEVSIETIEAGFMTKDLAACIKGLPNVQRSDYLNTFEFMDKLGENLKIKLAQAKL
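IDH1-R132H (0.5 ug/mL dispensed) in pH 7.5 Tris buffer was preincubated 30 min with compound, then given a substrate mix of 0.016 mM NADPH and 2 mM alpha-KG for 80 min at room temperature; remaining NADPH was read by diaphorase/resazurin fluorescence.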
TrxR1 substrate: qHTS Assay for Substrates of Mammalian Selenoprotein Thioredoxin Reductase 1 (TrxR1): qHTS; purified TrxR1 substrate turnover, NADPH consumption readout; 0.01% of 390,000 active; Potency, µM (doses to about 114 µM); also: nearly all actives have a fitted effect of over 50% in size
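Rat TrxR1, dispensed at 90 nM, was prereduced with 400 uM NADPH (final) for 5 min at ~22 deg C, then incubated with compound 15 min before 400 uM selenite. A first-read NADPH fluorescence drop versus no-compound background flagged substrates.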
Eya2 inh: qHTS Assay for Inhibitors of the Phosphatase Activity of Eya2 | 0.006% of 330,000 active | Potency, µM (series often up to 76.9 µM), usual class: inhibitors | Protein phosphatase EYA2 (Homo sapiens), O00167 | recombinant Eya2, OMFP fluorescence dephosphorylation (OMFP is methylfluorescein phosphate)
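Eya2 (0.2 uM) preincubated 10 min at ambient with compound, then OMFP substrate added at 50 uM; 10 min reaction in 50 mM HEPES pH 7.5, 50 mM NaCl, 5 uM MgCl2, 0.05% BSA, 1 mM DTT. Fluorescence read at Ex 485/Em 525 nm.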
TrxR1 inh: qHTS Assay for Inhibitors of Mammalian Selenoprotein Thioredoxin Reductase 1 (TrxR1): qHTS; Potency, µM (doses to about 114 µM), hits mostly inhibitors; recombinant rTrxR1, NADPH fluorescence consumption, selenite substrate; Thioredoxin reductase 1, cytoplasmic (Rattus norvegicus), O89049; 1% of 390,000 active; also: nearly all actives have a fitted effect of over 65% in size
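Rat TrxR1 (90 nM in the dispensed reagent) was pre-reduced with 400 uM NADPH for 5 min at room temperature, then incubated with compound for 15 min. After 400 uM selenite was added, NADPH fluorescence (Ex 340/Em 450 nm) was followed for 8 min.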
FBPA coupling cs: qHTS Assay for Inhibitors of Fructose-1,6-bisphosphate Aldolase from Giardia Lamblia: Coupling assay counterscreen | coupling enzyme system counterscreen, AmpLite Red fluorescence | activity change, negative = inhibition, % at 58.2 µM, hits read low | 0.67% of 290,000 active | AID 2472, 2010; in the data active = activity change below about -30%
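Coupling enzymes only (glyceraldehyde-3-phosphate) + compound, at 57.5 uM final, 10 min RT; add substrate/coupling/AmpLite Red mix, 20 min RT; fluorescence ex 525/em 598 nm. Actives flag coupling-system interference.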
Hits are given with their value; 0 = inactive; ? = inconclusive; - = no result shown; [ ] = dose if it differs, or a comment. Unless noted, calls follow the shape of the dose curve; as a rule, active = well fitted curve in the direction sought with a large enough effect; inconclusive = small, poorly fitted or top-dose-only effect, or another doubt; inactive = no such curve, though single readings can be large; an effect the other way counts as inactive or inconclusive.

SMILES	IDH1 R132H inh	TrxR1 substrate	Eya2 inh	TrxR1 inh	FBPA coupling cs
C[C@@H]1C[C@](C)(C(=O)c2ccco2)C=C1c1ccco1	-	-	-	-	0
Cc1ccc(-c2nnc(Cc3ccc(Cl)cc3)o2)cc1	0	0	0	0	0
COC(=O)C(NNc1ccccc1C)(NC(=O)c1ccc(F)cc1)C(F)(F)F (centres undefined)	0	0	0	28µM	0
CC(=O)c1sc(NC(=O)C=C(C)C)nc1C	0	0	0	0	0
CCOC(=O)C1=C(N)OC2=C(C(=O)CCC2)C1c1cccs1 (centres undefined)	0	0	0	0	-40.2
COc1ccc(N2C(=O)C3CC(C)=C(C)CC3C2=O)c(OC)c1 (centres undefined)	0	0	0	0	0
CCCC(=O)N(C1CC(C)C(C#N)(C#N)C1(C#N)C#N)N(C)C (centres undefined)	0	0	0	2.51µM	0
Cc1ccc(/C=C2/C(=O)N(c3ccccc3)C(=S)N2C)o1	0	0	0	20µM	0
CCCc1cc(-c2n[nH]c(C)c2-c2ccc(C(=O)OCC)o2)c(O)cc1O	0	0	0	0	-34
CN(C(=O)/C=C/c1ccco1)c1ccccc1C(=O)O	0	0	0	28.2µM	0
CNCC(=O)c1c[nH]c2ccccc12	-	0	-	0	-
CC(C)(C)n1ncc2c(=O)n(Cc3cc(Cl)ccc3Cl)cnc21	-	0	-	0	-
CCCC[C@@H]1CCCO[C@@](C(=O)NCc2ccccc2)(C(F)(F)F)C1	-	0	-	0	0
O=C(COC(=O)c1ccco1)NCc1ccc(Cl)cc1Cl	0	0	0	79.4µM	-
O=C(c1ccccc1F)N1c2nc(-c3ccco3)nn2C2(CCCCC2)[C@@H]2CCCC[C@@H]21	0	0	-	25µM	-
CCOc1ccc(CC(=O)C2C(=O)CC(C)(C)CC2=O)cc1OCC	0	0	0	35µM	0
COc1cccc2cc(-c3nc(-c4ccccc4)c(C)s3)c(=O)oc12	-	0[0.0914 µM]	-	0	-
CCOC(=O)CNC(c1ccccc1)c1cc(Br)ccc1NC(=O)CCN1CCOCC1 (centres undefined)	0	0	0	?	0
Cc1nc2cc(Cl)c(Cl)cc2n1CCCO	0	0	?	0	0
Cc1ccc(S(=O)(=O)NC2CCCCCCC2)cc1	0	0	0	0	0
COC(CN(C(=O)CCl)C(C(=O)NC1CCCC(C)C1C)c1ccc(C)cc1)OC (centres undefined)	0	0	0	56µM	0
Brc1cccc[n+]1CCC[n+]1ccccc1Br	-	0	-	6.3µM	-
CCN(Cc1cccc(S(=O)(=O)O)c1)c1ccc(C(=C2C=CC(=[N+](CC)Cc3cccc(S(=O)(=O)O)c3)C=C2)c2ccccc2S(=O)(=O)[O-])cc1	-	0	-	0	-
Cc1ccc(/C=C2/SC(=O)NC2=S)o1	0	0	0	56.2µM	0
CC(=O)OCCN(C)c1cc(SC(C)C)c2nonc2c1[N+](=O)[O-]	0	0	0	3.16µM	0
SMILES	IDH1 R132H inh	TrxR1 substrate	Eya2 inh	TrxR1 inh	FBPA coupling cs
O=C(NP(=O)(N1CCCC1)N1CCCC1)C1=C(N2CCOCC2)/C(=C/c2cccc([N+](=O)[O-])c2)CC1	0	0	0	0	0
CC(=O)CCc1oc2ccc(C)cc2c1-c1ccc(C)o1	0	0	0	?	0
CCc1ccc(-c2nc(CS(=O)CC(=O)NCCCN3CCOCC3)c(C)o2)cc1 (centres undefined)	0	0	0	20µM	-
CC[C@H](C)[C@H](NC(=O)[C@H](CC(=O)O)NC(=O)[C@H](CC(C)C)NC(=O)[C@H](Cc1cnc[nH]1)NC(=O)[C@H](C)NC(=O)[C@H](Cc1ccccc1)NC(=O)[C@H](Cc1ccc(O)cc1)NC(=O)[C@@H](NC(=O)[C@H](C)NC(=O)[C@H](CCC(=O)O)NC(=O)[C@H](CCC(=O)O)NC(=O)[C@H](CC(=O)O)NC(=O)CCC(=O)O)C(C)C)C(=O)N[C@H](C(=O)N[C@@H](Cc1c[nH]c2ccccc12)C(=O)O)[C@@H](C)CC	-	-	-	-	0
N#Cc1nccnc1S(=O)(=O)c1cccs1	0	0	0	0.32µM	0
CC12C=CC(=O)C=C1CCC1C2=CCC2(C)C1CC[C@@H]2C(=O)CN1CCN(c2cc(N3CCCC3)nc(N3CCCC3)n2)CC1 (some centres undefined)	-	-	-	-	-37.7
COC(=O)C1=C(C(=O)OC)[C@@H]2N(Cc3ccccc3)c3ccccc3[C@@]23C[C@@H](C(=O)OC)N(S(=O)(=O)c2ccc([N+](=O)[O-])cc2)C3=N1	-	-	-	-	0
CC(OC(=O)c1ccncc1)C(=O)Nc1cccc([N+](=O)[O-])c1 (centres undefined)	0	0	0	0	0
COc1ccc(NCCNc2ccc(OC)cc2)cc1	0	0	0	0	-35
C/C=C(\C)C(=O)Nc1cccc(C2=NOC3(C2)C[C@@H](C(N)=O)N(C(=O)/C(C)=C/C)C3)c1 (some centres undefined)	0	0	0	0	0
Cc1ccc(/C=C2/CNC/C(=C\c3ccc(C)cc3)C2=O)cc1	-	-	-	-	0
COc1ccc(C2C(C#N)=C(N)N(c3sc4c(c3C#N)CCCC4)C3=C2C(=O)CC(C)(C)C3)cc1 (centres undefined)	0	0	0	0	0
C/C=C/C(=O)N1CC2(CC(c3cccc(NC(=O)CCCCC)c3)=NO2)C[C@H]1C(N)=O (some centres undefined)	-	-	0	-	0
Cc1ccc(S(=O)(=O)N2CCCN(C)CC2)cc1	0	0	0	28.2µM	0
CC(=O)Nc1ccc2cc3ccc(NC(C)=O)cc3nc2c1	0	0	0	0	-32.9
O=C(COC(=O)CCS(=O)(=O)c1ccccc1)Nc1ccccc1	0	0	0	45µM	-
O=C(CSc1nnc2c3ccccc3c3ccccc3c2n1)Nc1ccccc1F	0	0	0	0	-40.2
Cc1ccc(S(=O)(=O)N2CCN(c3nc(-n4ccnn4)nc4ccccc34)CC2)cc1	-	0	-	0	-
Cc1cc(NC(=O)CCS(=O)(=O)c2nc(-c3ccccc3)cc(C(F)(F)F)n2)no1	0	0	0	18µM	0
CCCCCc1ccc(-c2cn(Cc3ccc4c(c3)C(=O)c3ccccc3C4=O)nn2)cc1	-	0	-	0	-
COc1cc(CN2CCN(C(=O)CC(C)C)CC2)cc(OC)c1O	0	0	0	7.9µM	0
COC(=O)CCC(=O)OC1(C)C(=O)C=C2C=C(C3CC3)N(CCc3ccccn3)C=C2C1=O (centres undefined)	0	0	0	0	-49
COc1ccc(-c2cc3ccc(OC(C)C(=O)O)cc3oc2=O)cc1 (centres undefined)	0	0	0	71µM	0
COC1=C/C(=C/c2c(O)c(C#N)c3ccccn23)C=CC1=O	0	0	0	13µM	0
CC(C)NC(=O)c1cc(-c2ccco2)nn1-c1ccc(Cl)cc1	0	0	0	20µM	-
SMILES	IDH1 R132H inh	TrxR1 substrate	Eya2 inh	TrxR1 inh	FBPA coupling cs
Cc1ccc(SCc2[nH]nc3c2C(c2cccnc2)C(C#N)=C(N)O3)cc1 (centres undefined)	0	0	0	0	0
Cc1cc(C#Cc2c(-c3ccccc3)n(C)c3ccccc23)ccc1F	0	0	0	35µM	0
CCCCC1OC23CCCCC2C(C#N)(C#N)C1(C#N)C(=N)O3 (centres undefined)	0	0	0	0	-45.0
O=C(NC(=S)NNS(=O)(=O)c1ccc(Cl)cc1)c1cccnc1	0	0	0	18µM	0
O=C(O)c1ccc(/C=C2\SC(=S)N(Nc3ccccc3)C2=O)cc1	0	0	0	50µM	0
CC(C)Oc1ccc(C2C(C#N)=C(N)Oc3c2oc(CO)cc3=O)cc1 (centres undefined)	0	0	0	0	0
CCC(=O)Nc1cc2[nH]c(=O)cc(C)c2cc1C	0	0	0	0	0
Cc1ccc2c(c1)ncc[n+]2CC(=O)c1ccc(Cl)cc1Cl	-	0	-	0	-
